Measurements as given in PubChem BioAssay (Tox21).
Where “and” joins values, the source holds several entries; their conditions need not be identical. Equal entries are not always repeated. Results filed as inconclusive are left out. Entries that show only a call come without a potency. Calls of active or inactive are those of the source. Calls come from the whole dose curve; as a rule, active = well fitted curve in the direction sought with a large enough effect in the repeat runs; inconclusive = weak or mixed curves; inactive = no such curve, though single readings can be large; an effect the other way counts as inactive or inconclusive.

Biological target: Androgen receptor (Homo sapiens) (UniProt P10275)
Assay: qHTS assay to identify small molecule agonists of the androgen receptor (AR) signaling pathway using the MDA cell line (AID 743040; note: nearly all actives have a fitted effect of over 20% in size; note: potency is the fitted concentration of half-maximal effect)
Settings: MDA-kb2 AR-luc cells, MMTV luciferase, 16 h; series mostly up to 70.3 µM
Procedure, shortened: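 Luminescence from ONE-Glo, read after 30 min at room temperature, reflects MMTV-driven luciferase in MDA-kb2 cells (AR- and GR-responsive). Treatment lasted 16 h at 37C, 0% CO2.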

Sequence of Androgen receptor (Homo sapiens) (P10275 whole entry, looked up): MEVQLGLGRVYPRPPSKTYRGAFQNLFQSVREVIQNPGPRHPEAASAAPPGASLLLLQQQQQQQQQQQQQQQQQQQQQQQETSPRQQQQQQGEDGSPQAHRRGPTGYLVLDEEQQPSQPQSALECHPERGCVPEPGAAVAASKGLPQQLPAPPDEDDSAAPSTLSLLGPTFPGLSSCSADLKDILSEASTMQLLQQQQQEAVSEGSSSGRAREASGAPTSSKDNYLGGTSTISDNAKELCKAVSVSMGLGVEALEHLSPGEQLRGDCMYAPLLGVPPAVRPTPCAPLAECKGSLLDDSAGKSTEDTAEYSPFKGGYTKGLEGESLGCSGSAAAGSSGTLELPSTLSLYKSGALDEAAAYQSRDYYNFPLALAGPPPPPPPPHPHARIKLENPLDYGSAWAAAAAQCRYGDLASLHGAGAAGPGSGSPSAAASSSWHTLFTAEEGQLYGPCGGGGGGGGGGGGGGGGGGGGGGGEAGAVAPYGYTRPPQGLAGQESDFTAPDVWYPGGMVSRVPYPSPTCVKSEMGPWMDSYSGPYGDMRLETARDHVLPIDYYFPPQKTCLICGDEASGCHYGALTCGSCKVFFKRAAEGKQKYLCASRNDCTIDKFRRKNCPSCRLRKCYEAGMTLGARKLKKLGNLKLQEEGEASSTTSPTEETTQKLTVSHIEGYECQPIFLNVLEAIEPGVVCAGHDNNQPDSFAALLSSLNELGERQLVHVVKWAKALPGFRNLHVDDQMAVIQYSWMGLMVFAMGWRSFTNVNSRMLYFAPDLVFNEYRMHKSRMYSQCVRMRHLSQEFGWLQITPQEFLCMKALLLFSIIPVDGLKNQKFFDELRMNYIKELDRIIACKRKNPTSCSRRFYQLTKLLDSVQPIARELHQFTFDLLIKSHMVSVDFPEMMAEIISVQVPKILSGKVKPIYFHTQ

Row | SMILES | Potency
1 | NCCCN1CCN(CCCN)CC1 | inactive
2 | COC(C)CCO (configuration not stated) | inactive
3 | Cn1cnc2c(F)c(Nc3ccc(Br)cc3Cl)c(C(=O)NOCCO)cc21 | inactive
4 | Cc1cc(S(=O)(=O)O)c(N)cc1Cl | inactive
5 | OC[C@H]1O[C@@H](O[C@H]2[C@H](O)[C@@H](O)[C@H](O)O[C@@H]2CO)[C@H](O)[C@@H](O)[C@H]1O | inactive
6 | CC1=C2[C@H](/C=C(\C)C(=O)O)CC[C@@H](C)[C@H]2CC1 | inactive
7 | OCCN(CCO)c1ccccc1 | inactive
8 | CN1CCN(C2=Nc3cc(F)ccc3Cc3ccccc32)CC1 | inactive
9 | Nc1cccc(S(=O)(=O)O)c1 | inactive
10 | COC(=O)C(C)O (configuration not stated) | inactive
11 | C[C@@H]1CN(c2c(F)c(F)c3c(=O)c(C(=O)O)cn(C4CC4)c3c2F)C[C@H](C)N1 | 26.6 µM (active)
12 | CN(C)Cc1ccccc1 | inactive
13 | CCCCc1ccc2nc(NC(=O)OC)[nH]c2c1 | 5.07 µM (active)
14 | Cc1ncc(CO)c(CN)c1O | inactive

Tested on: not listed separately
Assay: qHTS assay to identify small molecule antagonists of the androgen receptor (AR) signaling pathway using the MDA cell line - cell viability counter screen (AID 743041; note: nearly all actives have a fitted effect of over 45% in size)
Settings: MDA-kb2 viability, CellTiter-Fluor, 16 h, cells co-treated with R1881 androgen agonist; series mostly up to 70.3 µM
Procedure, shortened: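 Viability counter screen run alongside the AR antagonist reporter: cells seeded 5 h before compound, R1881 added, 16 h incubation at 37C without CO2, fluorescent CellTiter-Fluor signal quantified.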

Row | SMILES | Potency
15 | NCCCN1CCN(CCCN)CC1 | inactive
16 | CCOC(=O)[C@H](CCc1ccccc1)N[C@@H](C)C(=O)N1Cc2cc(OC)c(OC)cc2C[C@H]1C(=O)O | inactive
17 | COc1ccc(S(=O)(=O)Nc2nnc(CC(C)C)s2)cc1 | inactive
18 | C[C@]12C(=O)OC(=O)[C@H]1[C@H]1C=C[C@@H]2C1 | inactive
19 | COC(C)CCO (configuration not stated) | inactive
20 | Cn1cnc2c(F)c(Nc3ccc(Br)cc3Cl)c(C(=O)NOCCO)cc21 | inactive
21 | Cc1cc(S(=O)(=O)O)c(N)cc1Cl | inactive
22 | OC[C@H]1O[C@@H](O[C@H]2[C@H](O)[C@@H](O)[C@H](O)O[C@@H]2CO)[C@H](O)[C@@H](O)[C@H]1O | inactive
23 | C=CCc1cc(OC)c(O)c(C(=O)NCCO)c1 | inactive
24 | COc1ccccc1OCC(O)COC(N)=O (configuration not stated) | inactive
25 | OCC(CBr)(CBr)CBr | inactive
26 | CC1=C2[C@H](/C=C(\C)C(=O)O)CC[C@@H](C)[C@H]2CC1 | inactive
27 | CC(C)C(=O)OC/C=C/c1ccccc1 | inactive
28 | CCOC(=O)NCCC[Si](OCC)(OCC)OCC | inactive
29 | O=C1C=CC(=O)O1 | inactive
30 | CN1CCN(C2=Nc3cc(F)ccc3Cc3ccccc32)CC1 | inactive
31 | Oc1ccccc1F | inactive

Row | SMILES | Potency
32 | Nc1cccc(S(=O)(=O)O)c1 | inactive
33 | COC(=O)C(C)O (configuration not stated) | inactive
34 | CC(C)O | inactive
35 | CCCCC1CCC(=O)O1 (configuration not stated) | inactive
36 | CC1(C)O[C@@H]2C[C@H]3[C@@H]4CCC5=CC(=O)CC[C@]5(C)[C@@]4(F)[C@@H](O)C[C@]3(C)[C@]2(C(=O)CCl)O1 | inactive
37 | C[C@@H]1CN(c2c(F)c(F)c3c(=O)c(C(=O)O)cn(C4CC4)c3c2F)C[C@H](C)N1 | inactive
38 | FC(F)(F)C(Cl)(Cl)Cl | inactive
39 | CN(C)Cc1ccccc1 | inactive
40 | CCCCc1ccc2nc(NC(=O)OC)[nH]c2c1 | inactive
41 | FC(F)(F)c1ccccc1 | inactive
42 | Cc1ncc(CO)c(CN)c1O | inactive
43 | CCc1cc(Cl)c(OC)c(C(=O)NC[C@@H]2CCCN2CC)c1O | inactive
44 | Cc1nnc(SCC2=C(C(=O)O)N3C(=O)[C@@H](NC(=O)Cn4cnnn4)[C@H]3SC2)s1 | inactive
45 | O=C1CCCCCCCCCCC(=O)OCCO1 | inactive
46 | CC(C)(CO)[C@@H](O)C(=O)NCCC(=O)O | inactive
47 | CCOC(=O)C1CC(=O)C(=C(O)C2CC2)C(=O)C1 (configuration not stated) | inactive
48 | CCOc1ccccc1N | inactive

Biological target: Androgen receptor (Homo sapiens) (UniProt P10275)
Assay: qHTS assay to identify small molecule antagonists of the androgen receptor (AR) signaling pathway using the MDA cell line (AID 743042; note: nearly all actives have a fitted effect of over 55% in size)
Settings: MDA-kb2 AR-luc, MMTV luciferase, R1881 antagonist, 16 h; series mostly up to 70.3 µM
Procedure, shortened: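 MDA-kb2 cells (human breast carcinoma, stably carrying an MMTV-luciferase reporter responsive to AR and GR) were plated at 3,000 cells/well and preincubated 5 hr at 37C, then given compound plus R1881 agonist for 16 h. ONE-Glo luminescence was read.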

Row | SMILES | outcome
49 | NCCCN1CCN(CCCN)CC1 | inactive
50 | COC(C)CCO (configuration not stated) | inactive
51 | Cc1cc(S(=O)(=O)O)c(N)cc1Cl | inactive
52 | OC[C@H]1O[C@@H](O[C@H]2[C@H](O)[C@@H](O)[C@H](O)O[C@@H]2CO)[C@H](O)[C@@H](O)[C@H]1O | inactive
53 | CC1=C2[C@H](/C=C(\C)C(=O)O)CC[C@@H](C)[C@H]2CC1 | inactive
54 | OCCN(CCO)c1ccccc1 | inactive
55 | CN1CCN(C2=Nc3cc(F)ccc3Cc3ccccc32)CC1 | inactive
56 | Nc1cccc(S(=O)(=O)O)c1 | inactive
57 | COC(=O)C(C)O (configuration not stated) | inactive
58 | C[C@@H]1CN(c2c(F)c(F)c3c(=O)c(C(=O)O)cn(C4CC4)c3c2F)C[C@H](C)N1 | inactive
59 | CN(C)Cc1ccccc1 | inactive
60 | CCCCc1ccc2nc(NC(=O)OC)[nH]c2c1 | inactive
61 | Cc1ncc(CO)c(CN)c1O | inactive

Tested on: not listed separately
Assay: qHTS assay to identify small molecule antagonists of the thyroid receptor (TR) signaling pathway - cell viability counter screen (AID 743064); note: nearly all actives have a fitted effect of over 50% in size; note: potency is the fitted concentration of half-maximal effect
Settings: GH3.TRE-Luc viability, CellTiter-Fluor, 24 h; series mostly up to 70.3 µM
Procedure, shortened: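 Viability of T3-stimulated (1 nM final) GH3.TRE-Luc cells is measured by CellTiter-Fluor fluorescence after 23.5 h compound exposure at 37 °C plus 30 min reagent incubation.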

Row | SMILES | Potency
62 | CCOC(=O)[C@H](CCc1ccccc1)N[C@@H](C)C(=O)N1Cc2cc(OC)c(OC)cc2C[C@H]1C(=O)O | inactive
63 | COc1ccc(S(=O)(=O)Nc2nnc(CC(C)C)s2)cc1 | inactive
64 | C[C@]12C(=O)OC(=O)[C@H]1[C@H]1C=C[C@@H]2C1 | inactive
65 | COC(C)CCO (configuration not stated) | inactive
66 | Cc1cc(S(=O)(=O)O)c(N)cc1Cl | inactive
67 | OC[C@H]1O[C@@H](O[C@H]2[C@H](O)[C@@H](O)[C@H](O)O[C@@H]2CO)[C@H](O)[C@@H](O)[C@H]1O | inactive
68 | C=CCc1cc(OC)c(O)c(C(=O)NCCO)c1 | inactive
69 | COc1ccccc1OCC(O)COC(N)=O (configuration not stated) | inactive
70 | OCC(CBr)(CBr)CBr | inactive
71 | CC1=C2[C@H](/C=C(\C)C(=O)O)CC[C@@H](C)[C@H]2CC1 | inactive
72 | OCCN(CCO)c1ccccc1 | inactive
73 | CC(C)C(=O)OC/C=C/c1ccccc1 | inactive
74 | CCOC(=O)NCCC[Si](OCC)(OCC)OCC | inactive
75 | O=C1C=CC(=O)O1 | inactive
76 | Oc1ccccc1F | inactive
77 | Nc1cccc(S(=O)(=O)O)c1 | inactive

Row | SMILES | Potency
78 | COC(=O)C(C)O (configuration not stated) | inactive
79 | CC(C)O | inactive
80 | CCCCC1CCC(=O)O1 (configuration not stated) | inactive
81 | CC1(C)O[C@@H]2C[C@H]3[C@@H]4CCC5=CC(=O)CC[C@]5(C)[C@@]4(F)[C@@H](O)C[C@]3(C)[C@]2(C(=O)CCl)O1 | inactive
82 | FC(F)(F)C(Cl)(Cl)Cl | inactive
83 | CN(C)Cc1ccccc1 | inactive
84 | CCCCc1ccc2nc(NC(=O)OC)[nH]c2c1 | 114 nM (active)
85 | FC(F)(F)c1ccccc1 | inactive
86 | Cc1ncc(CO)c(CN)c1O | inactive
87 | CCc1cc(Cl)c(OC)c(C(=O)NC[C@@H]2CCCN2CC)c1O | 23.7 µM (active) and 7.5 µM (active)
88 | Cc1nnc(SCC2=C(C(=O)O)N3C(=O)[C@@H](NC(=O)Cn4cnnn4)[C@H]3SC2)s1 | inactive
89 | O=C1CCCCCCCCCCC(=O)OCCO1 | inactive
90 | CC(C)(CO)[C@@H](O)C(=O)NCCC(=O)O | inactive
91 | CCOC(=O)C1CC(=O)C(=C(O)C2CC2)C(=O)C1 (configuration not stated) | inactive
92 | CCOc1ccccc1N | inactive
